Screens: PubChem BioAssay, The Scripps Research Institute Molecular Screening Center
GPR151 ag – human GPR151 activation; Q8TDV0; PathHunter beta-arrestin GPR151 cells, luminescence; activation, % at 11.2 µM; hit rate 1% among 650,000; AID 1508602; in the data active means activation above about 4.9%;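 further: 0% = median of compound wells and 100% = cells with positive control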
TEAD-YAP block – TEAD-YAP interaction inhibition | HEK-TIYL cells, TEAD-Gal4/YAP UAS-luciferase luminescence | hit rate 1.4% among 640,000 | AID 1259422 | inhibition, % at 9.12 µM; in the data active means inhibition above about 32%;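 further: 0% = median of test compound wells and 100% = reference inhibitor wells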
MITF inh – inhibitors of human MITF; AlphaScreen MITF homodimerization, bead proximity signal; inhibition, % at 2.6 µM; hit rate 0.91% among 650,000; in the data active means inhibition above about 50%;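 further: 0% = vehicle wells with protein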
FBW7 activator – activators of human E3 ligase FBW7. Q969H0. normalized activity (activation), % at 26.1 µM. hit rate 0.13% among 650,000. AlphaScreen FBW7–phospho-cyclin E peptide binding, activator screen; in the data active means normalized activity above about 1.9%;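 further: purified mutant Fbw7 with reduced substrate affinity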
Target sequence (Q969H0 whole entry, looked up): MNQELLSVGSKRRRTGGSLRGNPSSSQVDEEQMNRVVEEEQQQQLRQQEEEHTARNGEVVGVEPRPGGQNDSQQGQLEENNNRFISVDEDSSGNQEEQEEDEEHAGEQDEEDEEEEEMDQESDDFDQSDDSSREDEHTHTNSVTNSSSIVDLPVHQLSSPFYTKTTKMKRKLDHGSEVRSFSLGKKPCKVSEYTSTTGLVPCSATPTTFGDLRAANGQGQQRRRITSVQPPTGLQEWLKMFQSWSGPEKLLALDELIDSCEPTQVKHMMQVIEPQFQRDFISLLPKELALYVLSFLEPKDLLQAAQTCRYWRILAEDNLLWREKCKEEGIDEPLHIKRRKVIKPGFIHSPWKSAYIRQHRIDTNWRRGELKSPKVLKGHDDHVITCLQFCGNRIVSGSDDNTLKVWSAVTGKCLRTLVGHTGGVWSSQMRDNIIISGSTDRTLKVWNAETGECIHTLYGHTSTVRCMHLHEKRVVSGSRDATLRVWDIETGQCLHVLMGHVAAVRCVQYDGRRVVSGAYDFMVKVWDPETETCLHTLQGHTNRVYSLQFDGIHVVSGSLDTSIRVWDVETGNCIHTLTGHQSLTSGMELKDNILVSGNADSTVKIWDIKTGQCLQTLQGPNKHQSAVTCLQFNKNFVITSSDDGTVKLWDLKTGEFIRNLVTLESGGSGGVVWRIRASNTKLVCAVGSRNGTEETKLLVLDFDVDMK
GPR151 conf act – human GPR151 activation, confirmation screen | GPR151 PathHunter beta-arrestin cells, luminescence, 90 min; % of EA-reagent control over plate median | 6,700 tested, under 10 active | activation, % at 11.2 µM | shares compounds with GPR151 ag;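 active means mean percent activation across replicates above the confirmation screen cutoff of 4.91%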
GPR119 ag – activates human GPR119 in a GPR151 counter-screen; AID 1508611; shares compounds with GPR151 ag; GPR119 PathHunter beta-arrestin cells, luminescence, 90 min; 0 = compound-well median, 100 = enzyme-acceptor control; activation, % at 11.2 µM; hit rate 0.3% among 6,700;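 active means mean percent activation in the counterscreen above 29.09%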;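 further: counterscreen on off-target GPR119 to flag nonselective hits from the GPR151 activator screen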
* marks the source's active call; other numbers are inactive results; x = no result shown; ! = not active in a repeat. Shown are actives, neighbours in structure and some others; about 3.4% of the full set was active somewhere.

SMILES	GPR151 ag	TEAD-YAP block	MITF inh	FBW7 activator	GPR151 conf act	GPR119 ag
O=C(c1ccccc1[N+](=O)[O-])N(Cc1ccc(Cl)cc1)C1CCS(=O)(=O)C1 (centres undefined)	5.0*	0	-14	0	1	-2
Cc1cc2ccccc2c(=O)n1CC(=O)N1CCN(c2ccccn2)CC1	7.2*	10	-2	0	0	-9
CC1CCN(c2c(NCc3ccc(C(=O)NCCc4ccccc4)cc3)c(=O)c2=O)CC1	5.2*	-9	3	0	1	-8
COc1ccc(CN2CCCC(O)C2)cc1Br (centres undefined)	1	0	18	1	x	x
O=C(CCCC(=O)Nc1ccc(Cl)cc1)Nc1ccc(Cl)cc1	14*	5	-1	0	0	-6
COCCn1c(C)cc(/C=C2/C(=O)NC(=O)N(C3CCCCC3)C2=O)c1C	7.0*	9	8	0	-1	-12
COc1cccc(C(=O)N[C@H]2C[C@H]3C(=O)N[C@@H](CCCCN)C(=O)N3C2)c1	5.8*	2	11	0	0	11
COc1cc(C(=O)OCCn2c(=O)c3c(nc(N4CCNCC4)n3C)n(C)c2=O)cc(OC)c1OC	-1	-15	6	0	x	x
CCOC(=O)C1CCCN(Cc2ccc(OC)c(OC)c2OC)C1 (centres undefined)	1	-2	33	0	x	x
Cc1c(C(=O)OCC(=O)NC(C)(C)C)cccc1[N+](=O)[O-]	2	-9	3	0	x	x
CCSc1nc(-c2ccco2)nc2c1c(=O)n(C)c(=O)n2C	6.3*	9	16	0	1	6
Cc1ccc(OCC(O)CN(CCO)CCO)cc1 (centres undefined)	1	-2	-19	0	x	x
COc1cc(Nc2nc(NCc3cccc(C(F)(F)F)c3)c3ncn(CCN4CCCC4=O)c3n2)cc(OC)c1OC	5.3*	2	5	0	0	-10
COc1cc(Nc2nc(NCCN3CCOCC3)c3ncn(CCN4CCCC4=O)c3n2)cc(OC)c1OC	5.7*	0	17	0	2	4
CCOc1ccccc1NC(=O)CCc1nnc2ccc(N3CCCCC3)nn12	-2	6	12	0	x	x
CCNC(=O)N1CCN(Cc2ccccc2)CC1C(=O)NCc1ccccc1 (centres undefined)	4	-8	-6	0	x	x
CN(C)C(=O)CCc1nc(-c2ccc(Cl)cc2)no1	7.2*	-47	-6	0	-1	-18
Cc1nc2sc3c(c2c(=O)n1-n1cccc1)CCCC3	5.9*	-3	7	0	0	8
COc1ccccc1CN1CCNC(=O)C1CC(=O)NCc1csc(C)n1 (centres undefined)	5.8*	-24	-3	0	0	-2
CCOc1ccc(C2(O)CSC3=C(C#N)C(c4ccc(O)c(OC)c4)CC(=O)N32)cc1 (centres undefined)	0	-4	2	0	x	x
Cn1c(=O)c2c(nc3n(CCc4ccccc4)c(-c4ccc(Br)cc4)cn23)n(C)c1=O	5.6*	18	16	0	0	1
O=C(Nc1nnc(S(=O)(=O)N2CCc3ccccc32)s1)c1cccs1	5.2*	-2	-13	0	1	3
CC1=C(C(=O)Nc2ccccc2C)C(c2ccccc2)C(C#N)=C(SCC(=O)Nc2cc(C)ccc2C)N1 (centres undefined)	12*	9	6	0	-1	-7
COCCNC(=O)c1c(C)nc2scc(C)n12	0	7	9	0	x	x
O=S(=O)(c1ccc(Nc2nccc(-c3cncc(N4CCOCC4)c3)n2)cc1)N1CCOCC1	0	-8	-12	0	x	x
SMILES	GPR151 ag	TEAD-YAP block	MITF inh	FBW7 activator	GPR151 conf act	GPR119 ag
CCCCN(C)Cc1c(C(=O)N2CCN(C3CCCCC3)CC2)nc2ccccn12	7.3*	4	14	0	1	6
CN1CCN(C2=Nc3c(Cl)cc(Cl)c4cccc2c34)CC1	12*	-10	-2	0	1	-1
CCC(C)(C)NC(=O)CN(Cc1ccc(OC)cc1)C(=O)CCC(=O)Nc1ccccn1	1	1	10	0	x	x
CCOc1ccc(N(C(C)C(=O)Nc2ccc3c(c2)OCO3)S(C)(=O)=O)cc1 (centres undefined)	-1	5	14	0	x	x
COc1cc(OC)c(NS(=O)(=O)c2cc3c(cc2C)N(C)CCO3)cc1Cl	3	-4	4	0	x	x
COc1ccc(N2CCN(C(=O)CN(c3cccc(C)c3C)S(C)(=O)=O)CC2)cc1	0	7	7	0	x	x
COc1ccccc1Oc1nc2ccccn2c(=O)c1/C=C(\C#N)C(N)=O	-8	-17	12	0	x	x
O=C1CCCN1CCn1cnc2c(Nc3ccc(N4CCOCC4)cc3)nc(Nc3ccc(-n4ccnc4)cc3)nc21	5.9*	-3	-2	0	0	-8
Cc1cccc(C)c1Nc1nnc(SCC(=O)Nc2ccc(C(N)=O)cc2)s1	0	-2	-3	0	x	x
CCC1=Nc2cc(C(=O)NC)ccc2Sc2ccccc21	0	3	-15	0	x	x
Nc1ncc(Br)cc1S(=O)(=O)N(CCc1ccccc1)Cc1ccccc1	9.3*	-5	1	0	1	1
CC(=O)NC1=C(N(C)C)C(=O)c2ccccc2C1=O	0	-5	-4	0	x	x
O=C(N/C(=C\c1cccc([N+](=O)[O-])c1)C(=O)N1CCOCC1)c1ccco1	6.9*	4	6	0	1	4
COc1cccc(CN2C(=O)C3C(C(=O)Nc4cccc(C)c4)C4C=CC3(O4)C2C(=O)NC2CCCCC2C)c1 (centres undefined)	5.5*	3	-4	0	0	9
C=CCOC(=O)c1cc(-c2ccc(/C=N/Nc3nn[nH]n3)o2)ccc1Cl	5.0*	-21	15	0	1	3
CCOC(=O)CCNC(=O)N1CCCC(CCC(=O)N(C)CCc2ccccn2)C1 (centres undefined)	0	-4	-6	0	x	x
CCN1CCN(C2CCN(Cc3cc(OC)c(OC)c(OC)c3)CC2)CC1	-1	-3	49	0	x	x
Cc1ccccc1NC(=O)COc1ccccc1CNC(C)(C)CO	-1	-9	17	0	x	x
CS(=O)(=O)N1CCC(Oc2ccc(-c3ccc(C#N)cc3)cc2)CC1	12*	7	-6	0	-1	-6
CCOC1OC(=O)C(Cl)=C1N1CCOCC1 (centres undefined)	0	-5	-8	0	x	x
O=C(CCCc1ccccc1)Nc1cc([N+](=O)[O-])ccc1F	1	13	-4	0	x	x
COc1ccc(NC2=CC(=O)CCC2)c(OC)c1	7.8*!	-6	5	0	1	8
COc1ccc(-n2c(=S)[nH]c3cc(C(=O)NCC4CCCO4)ccc3c2=O)cc1 (centres undefined)	1	-2	-12	0	x	x
Cc1ccc(CN[C@H]2C[C@H]3C(=O)N[C@@H](COCc4ccccc4)C(=O)N3C2)cc1	0	-10	-12	0	x	x
CN(C)C(=O)c1cc(CNCc2cccc(Cl)c2)cc(NC(=O)c2ccccn2)c1	1	-4	-14	0	x	x
Cc1ccc(C2C3=C(CC(C)(C)CC3=O)Nc3n[nH]c(C)c32)cc1 (centres undefined)	8.4*	9	6	0	0	0
